The full list was thinned out, with hits kept by preference.
Shiga toxin inh: inhibitors of Shiga toxin in Vero cells | Vero cells, Shiga toxin protein synthesis inhibition reporter | inhibition, % at 38.7 µM | hit rate 9.2% among 290,000; in the data active = inhibition mostly above about 28%, no sharp cut-off; inactive = mostly below about 43%; also: 0% is about no effect
FBPA Giardia inh: Giardia lamblia aldolase inhibition. purified Giardia FBPA. AID 2451. hit rate 0.71% among 290,000. A8B2U2. Potency, µM (titrated, usually from 59.6 µM), inactives show top-dose activity, negative = inhibition, most hits filed as inhibitors; also: potency is read from the fitted curve at half-maximal effect; % is scaled to controls: 0 for no effect and ±100 for the full control effect; nearly all actives have a fitted effect of over 55% in size
Target sequence (A8B2U2 whole entry, looked up): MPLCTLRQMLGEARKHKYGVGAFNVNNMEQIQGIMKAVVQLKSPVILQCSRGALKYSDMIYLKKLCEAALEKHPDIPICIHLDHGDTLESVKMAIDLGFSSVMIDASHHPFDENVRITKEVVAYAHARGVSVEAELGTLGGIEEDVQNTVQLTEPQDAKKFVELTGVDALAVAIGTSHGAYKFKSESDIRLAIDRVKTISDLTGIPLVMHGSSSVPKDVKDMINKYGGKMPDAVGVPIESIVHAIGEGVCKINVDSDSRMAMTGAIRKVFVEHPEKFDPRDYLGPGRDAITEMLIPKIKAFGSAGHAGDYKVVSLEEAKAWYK
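Giardia FBPA (40 nM reagent) was preincubated 10 min at RT with compound (up to 57.5 uM final), then substrate plus GAPDH/TPI/NAD/arsenate coupling system with diaphorase/resazurin was added; resorufin fluorescence (525/598 nm) was read after 20 min.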
CHX counter: counter-screen hit for Shiga toxin inhibitors, cycloheximide; cell reporter, cycloheximide protein synthesis inhibition counterscreen; max response, %; hit rate 12% among 300,000; AID 2314; in the data active = max response mostly above about 13%, no sharp cut-off; inactive = mostly below about 14%; also: read at 38.3 µM for the half of the compounds with a filed dose; 0% is about no effect
RE007 growth inh: less growth of the S. pombe RE007 Vpr strain. Potency, µM (titrated, usually from 92.2 µM), inactives show at the highest dose activity change, negative = less growth, most hits filed as inhibitors. AID 651644. hit rate 0.21% among 360,000. S. pombe RE007 Vpr strain, BacTiter-Glo ATP luminescence, 24 h; active = well fitted falling curve with a large enough effect; inconclusive = small, poorly fitted or top-dose-only effect; inactive = no such curve, though single readings can be large or run the other way; also: potency is read from the fitted curve at half-maximal effect; % is scaled to controls: 0 for no effect and ±100 for the full control effect; nearly all actives have a fitted effect of over 50% in size
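Fission yeast strain RE007, carrying one chromosomally integrated HIV-1 vpr copy, was seeded at OD 0.01 in PMG+AL medium with 23 nL pinned compound. After 24 h at 30 °C and 99% humidity, viability was read by BacTiter-Glo luminescence.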
TbPYK inhibitor: T. brucei pyruvate kinase inhibition. TbPYK enzyme, Kinase-Glo Plus ATP luminescence, 45 min. Potency, µM (top dose mostly 76.8 µM), for the others: at the top dose activity, negative = inhibition, actives largely listed as inhibitors. hit rate 0.12% among 410,000. AID 624173; also: potency is read from the fitted curve at half-maximal effect; % is scaled to controls: 0 for no effect and ±100 for the full control effect; nearly all actives have a fitted effect of over 50% in size
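In this concentration-response screen, enzyme-free wells defined baseline while DMSO plates tracked drift. Each reaction combined TbPYK, substrate, compound and 130 uM ADP for 45 min at room temperature. Kinase-Glo Plus luminescence gave the signal.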
LmPK inhibitor: blocks Leishmania mexicana pyruvate kinase activity. Q27686. purified LmPK, Kinase-Glo ATP luminescence, 1 h. Potency, µM (series often up to 57.5 µM), without a hit: top-dose activity change, negative = inhibition, most hits filed as inhibitors. hit rate 0.37% among 290,000; also: potency is read from the fitted curve at half-maximal effect; % is scaled to controls: 0 for no effect and ±100 for the full control effect
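Screened at intermediate enzyme activity to detect both inhibitors and activators: LmPK at 0.1 nM, with a 0.5 nM enzyme column as activation reference. PEP 0.5 mM, ADP 0.1 mM; ATP detected by luminescence after 1 h.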
* = called active by the depositor; [ ] = another dose, or the depositor's remark. Unless noted, calls follow the shape of the dose curve; as a rule, active = well fitted curve in the direction sought with a large enough effect; inconclusive = small, poorly fitted or top-dose-only effect, or another doubt; inactive = no such curve, though single readings can be large; an effect the other way counts as inactive or inconclusive.

Results for O=c1n(Cc2cc3c(cc2Cl)OCO3)c(=O)n2n1CC[C@H]1/C(=N\OCc3ccccc3)[C@H]3O[C@@H]3[C@@H](O)[C@@H]12 ?
FBPA Giardia inh: 1%[12.9 µM]

What do the screens show for `CC1=C(C(=O)N2CCN(c3ccc(Cl)cc3)CC2)C2(CCC(C)CC2)OC1=O` (stereo not drawn)?
TbPYK inhibitor: 3%

How did COc1ccc(NC(=O)c2oc3ccccc3c2NC(=O)c2ccc3c(c2)OCO3)cc1 do in these assays?
Shiga toxin inh: 14; FBPA Giardia inh: 1%; CHX counter: 8; RE007 growth inh: -14%; TbPYK inhibitor: -19%; LmPK inhibitor: 0%

What do the screens show for `COCCc1nc2ccc(C(=O)N3CCCCC3COC)cc2o1` (stereo not drawn)?
Shiga toxin inh: 24; FBPA Giardia inh: 0%; CHX counter: -1; RE007 growth inh: 4%; TbPYK inhibitor: -4%; LmPK inhibitor: 8%

Results for COc1ccc(OCCSc2nc(N)cc(N)n2)cc1 ?
Shiga toxin inh: 101*; FBPA Giardia inh: -3%; CHX counter: 49*; RE007 growth inh: 0%; TbPYK inhibitor: -6%; LmPK inhibitor: 4%

Results for CCc1ccc(/C=C2/SC(=S)N(CC(=O)Nc3nc4ccccc4s3)C2=O)cc1 ?
Shiga toxin inh: 78*; FBPA Giardia inh: 0%; CHX counter: 22*; RE007 growth inh: 2%; TbPYK inhibitor: -5%; LmPK inhibitor: -2%

What do the screens show for `COc1ccc(OC)c(Nc2nc(N)nc(CCl)n2)c1`?
Shiga toxin inh: 20; FBPA Giardia inh: 0%; CHX counter: -1; RE007 growth inh: 24%; TbPYK inhibitor: -4%; LmPK inhibitor: -4%

What do the screens show for `O=C(Nc1ccccc1)OCCCCOC(=O)Nc1ccccc1`?
RE007 growth inh: -5%; TbPYK inhibitor: -1%

Results for C=CCn1c(C)cc(C(=O)COc2ccc(C)nc2[N+](=O)[O-])c1C ?
Shiga toxin inh: 98*; FBPA Giardia inh: -2%; CHX counter: 75*; RE007 growth inh: 8%; TbPYK inhibitor: -12%; LmPK inhibitor: 3%

How did COc1ccc(C2C(C#N)=C(N)Oc3cc(O)ccc32)cc1 (stereo not drawn) do in these assays?
RE007 growth inh: 11%; TbPYK inhibitor: 3%

Results for CCOC(=O)N1CCN(Cc2nc3cc(NC(=O)c4ccc([N+](=O)[O-])cc4)ccc3n2C(C)C)CC1 ?
TbPYK inhibitor: -6%

What do the screens show for `O=C1CN(C(=O)/C=C/c2ccc(Cl)cc2Cl)CCN1`?
Shiga toxin inh: 59*; FBPA Giardia inh: 2%; CHX counter: 34*; RE007 growth inh: 6%; TbPYK inhibitor: 2%; LmPK inhibitor: -1%

How did Cc1cccc(OCC(=O)Nc2ccccc2N2CCCCC2)c1 do in these assays?
Shiga toxin inh: -8; FBPA Giardia inh: -8%; CHX counter: -3; RE007 growth inh: 14%; TbPYK inhibitor: 2%; LmPK inhibitor: -1%

What do the screens show for `Nc1nnc(CSCc2ccc(Cl)cc2)s1`?
Shiga toxin inh: -11; FBPA Giardia inh: -5%; CHX counter: -3; RE007 growth inh: -12%; TbPYK inhibitor: 7%; LmPK inhibitor: 0%

How did O=C(Nc1ccc(Cl)cn1)c1ccc2nccnc2c1 do in these assays?
Shiga toxin inh: 132*; CHX counter: 32*; RE007 growth inh: -15%; TbPYK inhibitor: -2%; LmPK inhibitor: -6%

What do the screens show for `COc1ccc(-n2cc(C(=O)NCc3ccccc3Cl)c3ccccc3c2=O)cc1`?
TbPYK inhibitor: 7%

Results for O=C(O)c1ccc(NC(=S)NC(=O)c2ccc(-c3ccccc3)cc2)cc1 ?
Shiga toxin inh: 48; FBPA Giardia inh: -14%; CHX counter: 45*; RE007 growth inh: 2%; TbPYK inhibitor: -11%; LmPK inhibitor: -6%

How did Cc1ccccc1C(=O)Nc1ccc(N2CCOCC2)nc1 do in these assays?
Shiga toxin inh: 58*; FBPA Giardia inh: 0%; CHX counter: 30*; RE007 growth inh: 1%; TbPYK inhibitor: -2%; LmPK inhibitor: -1%

How did COc1ccc(C(=O)NCC2CCCO2)cc1OC (stereo not drawn) do in these assays?
Shiga toxin inh: 12; FBPA Giardia inh: 1%; CHX counter: -2; RE007 growth inh: -20%; TbPYK inhibitor: -9%; LmPK inhibitor: -1%

What do the screens show for `O=C(NNC(=O)c1ccco1)c1ccccc1`?
Shiga toxin inh: 19; FBPA Giardia inh: 0%; CHX counter: 19*; RE007 growth inh: -12%; TbPYK inhibitor: -3%; LmPK inhibitor: 1%

Results for CCOc1cc(/C=C2\SC(=S)N(NS(=O)(=O)c3ccccc3)C2=O)ccc1O ?
Shiga toxin inh: -5; FBPA Giardia inh: -22%; CHX counter: -6; RE007 growth inh: -7%; TbPYK inhibitor: -6%; LmPK inhibitor: 2%

Results for Cc1ccc(C=NNc2ccc([N+](=O)[O-])cn2)cc1 ?
RE007 growth inh: 4%; TbPYK inhibitor: -11%

What do the screens show for `CCOC(=O)c1c(C)nc(C(Cl)(Cl)Cl)nc1N`?
Shiga toxin inh: 56*; FBPA Giardia inh: inconclusive; CHX counter: 18*; RE007 growth inh: -18%; TbPYK inhibitor: 2%; LmPK inhibitor: -4%

Results for Cc1nn(-c2ccccn2)c2c1C(=O)C(Br)CC2 (stereo not drawn) ?
Shiga toxin inh: -12; FBPA Giardia inh: 5µM*; CHX counter: 12; RE007 growth inh: 5%; TbPYK inhibitor: inconclusive; LmPK inhibitor: -12%[11.5 µM]

How did O=C(Nc1ccccc1)Nc1ccc(F)cc1F do in these assays?
Shiga toxin inh: 96*; FBPA Giardia inh: -2%; CHX counter: 40*; RE007 growth inh: -17%; TbPYK inhibitor: 2%; LmPK inhibitor: -13%

Results for CCOc1ccc(-c2nc(C#N)c(NC3CC3)o2)cc1 ?
Shiga toxin inh: 117*; FBPA Giardia inh: inconclusive; CHX counter: 42*; RE007 growth inh: -10%; TbPYK inhibitor: 0%; LmPK inhibitor: 5%

Results for CCOC(=O)N1CCC(NC(=O)c2ccc3c(Cl)c4c(nc3c2)CCCC4)CC1 ?
Shiga toxin inh: -13; FBPA Giardia inh: 1%; CHX counter: -2; RE007 growth inh: 21%; TbPYK inhibitor: 6%; LmPK inhibitor: 0%

What do the screens show for `CCOC(=O)c1csc(NC(=O)CC2CCCC2)n1`?
Shiga toxin inh: 32*; FBPA Giardia inh: 7%; CHX counter: 25*; RE007 growth inh: 12%; TbPYK inhibitor: 3%; LmPK inhibitor: 1%

Results for O=C(CSc1n[nH]c(-c2cccs2)n1)NCc1cccs1 ?
Shiga toxin inh: 11; FBPA Giardia inh: -14%; CHX counter: -2; RE007 growth inh: -5%; TbPYK inhibitor: 0%; LmPK inhibitor: 0%

How did COc1ccc(C2c3[nH]c4ccccc4c3CCN2Cc2ccoc2)c(F)c1 (stereo not drawn) do in these assays?
Shiga toxin inh: -7; FBPA Giardia inh: -5%; CHX counter: 2; RE007 growth inh: -12%; TbPYK inhibitor: -3%; LmPK inhibitor: 3%
